{"source": "PubChem BioAssay AID602440", "about": "(Sanford-Burnham Center for Chemical Genomics, 2012)", "note": "In all, about 360,000 compounds went through this assay and about 2,300 (0.64%) were called active. Cut-off read from the data, not from the text of the source: active = inhibition mostly above about 40% (no sharp cut-off); inactive = mostly below about 27%. What follows is part of a selection rich in actives, with near analogues and random picks from the rest.", "data": [{"molecular_target": "Sentrin-specific protease 8 (Homo sapiens) (UniProt Q96LD8)", "sequence (Q96LD8 whole entry, looked up)": "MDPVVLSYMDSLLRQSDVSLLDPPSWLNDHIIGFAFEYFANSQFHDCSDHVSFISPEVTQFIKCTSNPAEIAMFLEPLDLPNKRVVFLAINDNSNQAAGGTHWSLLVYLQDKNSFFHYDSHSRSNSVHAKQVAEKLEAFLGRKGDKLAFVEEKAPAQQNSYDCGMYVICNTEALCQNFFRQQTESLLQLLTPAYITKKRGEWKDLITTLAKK", "assay": "blockers of SENP8 deneddylase activity – biochemical, fluorescence, Nedd8 protein substrate, uHTS, primary screen (AID 602440)", "details": "recombinant SENP8, Nedd8 substrate fluorescence; at 20 µM; active compounds read high", "values": [{"smiles": "CCN1CCC2(CC1)N=C(c1ccc(F)cc1)C(=S)N2C(=O)c1ccc(C)cc1", "inhibition": "48.7% (active)"}, {"smiles": "COC(=O)C1=C(C(=O)OC)[C@@H]2N(C)c3ccccc3[C@@]23C[C@@H](C(=O)OC)N(C(=O)c2ccco2)C3=N1", "inhibition": "3.7% (inactive)"}, {"smiles": "CCc1cccc(C)c1NC(=O)COC(=O)Cc1ccsc1", "inhibition": "-35.2% (inactive)"}, {"smiles": "O=S(=O)(O)CCN1CCOCC1", "inhibition": "24.3% (inactive)"}, {"smiles": "Cc1cc([N+](=O)[O-])c(NC2CCCCC2)c([N+](=O)[O-])c1", "inhibition": "45.6% (active)"}, {"smiles": "COC(=O)CNC(=O)c1ccc2c(c1)S(=O)(=O)c1ccccc1C2=O", "inhibition": "23.2% (inactive)"}, {"smiles": "CCc1ccccc1NC(=O)[C@@H]1CCC(=O)N1C1OC(=O)c2c1ccc(OC)c2OC", "note": "(stereo partly specified)", "inhibition": "58.1% (active)"}, {"smiles": "NC(=O)C1CCN(CC(O)CSc2ccc(F)cc2)CC1", "note": "(stereo unspecified)", "inhibition": "17% (inactive)"}, {"smiles": "Cc1ccc(N(C(=O)CC2NC(=O)NC2=O)C2(C(=O)NC3CCCC3)CCCCC2)cc1", "note": "(stereo unspecified)", "inhibition": "21.4% (inactive)"}, {"smiles": "COc1ccc(Br)c(Cn2c(C)c(C(=O)NCc3cccs3)sc2=O)c1", "inhibition": "3.5% (inactive)"}, {"smiles": "O=C1OCCN1C(=O)[C@H]1[C@H](c2ccc(Cl)cc2)C(c2cccc(Cl)c2)=NN1c1ccc(Br)cc1", "inhibition": "-366% (inactive)"}, {"smiles": "Cc1ccc(NC(=S)N(CCCN2CCCC2)Cc2cccn2Cc2ccc(Cl)cc2)cc1", "inhibition": "14.9% (inactive)"}, {"smiles": "CC1(C)Cc2cccc(OCC(N)=O)c2O1", "inhibition": "20.9% (inactive)"}, {"smiles": "CN=C1SC(CC(=O)Nc2ccc(C(=O)O)cc2)C(=O)N1C", "note": "(stereo unspecified)", "inhibition": "16.1% (inactive)"}, {"smiles": "O=C(C/C(=N\\NC(=O)c1ccccc1Br)C(F)(F)F)c1cccs1", "inhibition": "25.6% (inactive)"}, {"smiles": "COc1cc(C(=O)NC2CCN(Cc3ccccc3)CC2)cc(Cl)c1OC(C)C", "inhibition": "3.3% (inactive)"}, {"smiles": "COc1ccc(S(=O)(=O)n2cnc3ccccc32)c(C)c1", "inhibition": "12.5% (inactive)"}, {"smiles": "CCOc1cc(/C=N/NC(=O)c2ccncc2)cc(Br)c1O", "inhibition": "19.2% (inactive)"}, {"smiles": "Cc1ccc(CNC(=O)C2(C(F)(F)F)C/C(=C\\Cc3ccccc3)CCCO2)o1", "note": "(stereo unspecified)", "inhibition": "12.6% (inactive)"}, {"smiles": "CCOC(=O)c1c(C)[nH]c2c1-c1ccccc1C(=O)C2=O", "inhibition": "121% (active)"}, {"smiles": "O=C(NCCNc1ccccc1[N+](=O)[O-])c1ccccc1F", "inhibition": "19.2% (inactive)"}, {"smiles": "O=C(CSc1nnc2ccccn12)c1ccccc1", "inhibition": "-1.2% (inactive)"}, {"smiles": "CCCCNC(=S)N/N=C1\\CCCCc2ccccc21", "inhibition": "21.8% (inactive)"}, {"smiles": "CN(C)c1nc(N)nc(Cn2nnc(-c3ccc(C(F)(F)F)cc3)n2)n1", "inhibition": "17.2% (inactive)"}, {"smiles": "Cc1ccc(S(=O)(=O)N2CCN(S(=O)(=O)N3CCOCC3)CC2)cc1", "inhibition": "6.5% (inactive)"}, {"smiles": "Cc1[nH]n(-c2ccccc2)c(=O)c1CCOC(=O)c1ccc(C(F)(F)F)cc1", "inhibition": "15.4% (inactive)"}, {"smiles": "COC(=O)CCCC1=CC2=C(c3ccccc3)C(=O)C(C)(OC(=O)C3CCCC3)C(=O)C2=CN1c1ccc(OC)cc1", "note": "(stereo unspecified)", "inhibition": "-154% (inactive)"}, {"smiles": "CCOc1ccc(C(CC(=O)O)NC(=O)C23CC4CC(CC(C4)C2)C3)cc1OC", "note": "(stereo unspecified)", "inhibition": "9% (inactive)"}, {"smiles": "Cc1cccc(C)c1NC(=O)CNC(=O)C1CCCC1", "inhibition": "11.2% (inactive)"}, {"smiles": "COc1cccc(-c2nn(-c3ccccc3)cc2/C=C(\\C#N)C(=O)NCCCn2ccnc2)c1", "inhibition": "-266% (inactive)"}, {"smiles": "CCOC(=O)C1CCCN(C(=O)c2ccc(C)c(S(=O)(=O)N3CCCCC3)c2)C1", "note": "(stereo unspecified)", "inhibition": "4.6% (inactive)"}, {"smiles": "Cc1nc2ccccc2n1C(=O)N1CCOCC1", "inhibition": "11.5% (inactive)"}, {"smiles": "CCOC(=O)N1CCC(Nc2c(NCCCN3CCN(c4ccc(OC)cc4)CC3)c(=O)c2=O)CC1", "inhibition": "63.9% (active)"}, {"smiles": "COc1cc(/C=C/CO)cc(OC)c1O[C@@H]1O[C@H](CO)[C@@H](O)[C@H](O)[C@H]1O", "inhibition": "-20.9% (inactive)"}, {"smiles": "O=C1c2ccccc2-c2ccccc2NC1O", "note": "(stereo unspecified)", "inhibition": "14.1% (inactive)"}, {"smiles": "COc1cccc2c1C(=O)c1c(O)c3c(c(O)c1C2=O)CC(O)(C(C)=NNC(=O)c1ccc(Cl)c(Cl)c1)CC3OC1CC(N)C(O)C(C)O1", "note": "(stereo unspecified)", "inhibition": "46.6% (active)"}, {"smiles": "Cc1nn(Cc2ccc(Cl)cc2)c(Cl)c1/C=N/NC(=O)CNc1ccccc1F", "inhibition": "7.1% (inactive)"}, {"smiles": "CCOC(=O)CNC(=O)N1c2ccccc2Sc2ccccc21", "inhibition": "47.5% (active)"}, {"smiles": "O=S(=O)(Nc1ccc(-n2cnnn2)cc1)c1ccc(Cl)cc1", "inhibition": "5.5% (inactive)"}, {"smiles": "CC(C)c1nc2oc3c(N4CCN(C)CC4)ncnc3c2c2c1CCC2", "inhibition": "-130% (inactive)"}, {"smiles": "Cn1cccc1C(=O)N1CCc2ccccc2C1", "inhibition": "-0.8% (inactive)"}, {"smiles": "C=CCOc1ccc(/C=C2\\SC(=S)N(CCC(=O)O)C2=O)cc1", "inhibition": "40.8% (active)"}, {"smiles": "CCc1[nH]nc(C(=O)N2CCCC(CO)(Cc3ccc(F)cc3F)C2)c1C", "note": "(stereo unspecified)", "inhibition": "3.5% (inactive)"}, {"smiles": "CN(CC(=O)Nc1ccccc1Cl)C(=O)c1ccccc1SCC(=O)N1CCCC1", "inhibition": "3.2% (inactive)"}, {"smiles": "CC(C)N(C(=O)Cn1cc(S(=O)(=O)CC(=O)N2CCOCC2)c2ccccc21)C(C)C", "inhibition": "5.7% (inactive)"}, {"smiles": "Cc1ccc2c(Cl)c(C(=O)Nc3nn[nH]n3)sc2c1", "inhibition": "-0.2% (inactive)"}, {"smiles": "COCCNC(=S)N1CCC(NC(=O)C23CC4CC(CC(C4)C2)C3)CC1", "inhibition": "8.9% (inactive)"}, {"smiles": "C/C=C/C=C/C(=O)O", "inhibition": "11.5% (inactive)"}, {"smiles": "COc1cccc(N(CC(=O)NCCSc2ccccn2)S(C)(=O)=O)c1", "inhibition": "40.3% (active)"}, {"smiles": "COCCNC(=O)NC(=O)COC(=O)C1(c2ccc(Cl)cc2)CC1", "inhibition": "6.8% (inactive)"}, {"smiles": "CCc1cccc(C)c1NC(=O)COC(=O)CC1CCCC1", "inhibition": "40.9% (active)"}, {"smiles": "COCCNc1nc(-n2nc(C)cc2C)nc2sc3c(c12)CCCC3", "inhibition": "-415% (inactive)"}, {"smiles": "Cc1cc(C=O)c(C)n1-c1ccc(NC2CCCCC2)c([N+](=O)[O-])c1", "inhibition": "56.6% (active)"}, {"smiles": "Cc1ccc(NS(=O)(=O)c2ccc(N/N=C/c3ccccc3OCC(=O)O)c([N+](=O)[O-])c2)c(C)c1", "inhibition": "49.7% (active)"}, {"smiles": "CCCCN1CC(N2CCN(Cc3cccc(C)c3)CC2)CS1(=O)=O", "note": "(stereo unspecified)", "inhibition": "12.1% (inactive)"}, {"smiles": "NC1=CC(=O)C(=O)c2cccnc21", "inhibition": "95% (active)"}, {"smiles": "C=CCn1c(SCC(=O)c2ccc(Br)cc2)nnc1C(C)NC(=O)Cc1ccc(OC)cc1", "note": "(stereo unspecified)", "inhibition": "1.1% (inactive)"}, {"smiles": "CC(C)c1ccc(S(=O)(=O)N2CCN(C(=O)c3ccc(N4CCCC4)c([N+](=O)[O-])c3)CC2)cc1", "inhibition": "11.9% (inactive)"}, {"smiles": "O=C(CCNC(=O)c1ccc([N+](=O)[O-])cc1)NC1CCCCC1", "inhibition": "15.8% (inactive)"}, {"smiles": "Cc1ccc(-c2nn(-c3ccccc3)cc2/C=C/C(=O)Nc2cccc(S(N)(=O)=O)c2)cc1", "inhibition": "-81.3% (inactive)"}, {"smiles": "CCOC(=O)c1[nH]c(C)c(C(=O)OCC(=O)N2c3ccccc3CC2C)c1C", "note": "(stereo unspecified)", "inhibition": "31.3% (inactive)"}, {"smiles": "CCOc1cc(NC(=O)Nc2ccccc2)c(OCC)cc1NC(=O)CC", "inhibition": "-0.4% (inactive)"}, {"smiles": "Cn1c2ccc(F)cc2c2nnc(NN)nc21", "inhibition": "49.2% (active)"}, {"smiles": "CCOC(=O)C1CCCN(C(=O)c2ccc(C)c(F)c2)CC1", "note": "(stereo unspecified)", "inhibition": "40.6% (active)"}, {"smiles": "O=C(Cn1cc(-c2nnnn2-c2ccc(Cl)cc2)c(=O)c2ccccc21)c1ccccc1", "inhibition": "26.2% (inactive)"}, {"smiles": "Cc1cc([N+](=O)[O-])c(N2CCC[C@@H]2C(=O)O)c([N+](=O)[O-])c1", "inhibition": "2.1% (inactive)"}, {"smiles": "CCOC(=O)C(C)n1cnc2c(nnn2-c2ccc(F)cc2)c1=O", "note": "(stereo unspecified)", "inhibition": "6.3% (inactive)"}, {"smiles": "Cc1cccc2nc(CNc3ccc(F)cc3)cn12", "inhibition": "-86.7% (inactive)"}, {"smiles": "CCCC(O)(c1ccc(OC)cc1)C(CN(C)C)c1ccccc1", "note": "(stereo unspecified)", "inhibition": "10.7% (inactive)"}, {"smiles": "O=C(CCC(=O)OCc1cccc(C(=O)Oc2ccccc2)c1)Nc1cccc2ccccc12", "inhibition": "-5.4% (inactive)"}, {"smiles": "CCc1ccc(C(=O)NC(=S)Nc2ccccc2N2CCOCC2)cc1", "inhibition": "30.3% (inactive)"}, {"smiles": "CC(C(=O)NC1CCCC1)N1CCN(S(=O)(=O)c2ccccc2Cl)CC1", "note": "(stereo unspecified)", "inhibition": "7.4% (inactive)"}, {"smiles": "Cn1c2c(c(=O)n(C)c1=O)C(c1ccc(O)cc1)Nc1ccccc1O2", "note": "(stereo unspecified)", "inhibition": "23% (inactive)"}, {"smiles": "O=C(Cn1ccc(=O)[nH]c1=O)Nc1ccc(C(=O)O)c(O)c1", "inhibition": "7.9% (inactive)"}, {"smiles": "Cc1ccc(F)cc1NC(=O)c1cccc(N(C)C)c1", "inhibition": "-82.7% (inactive)"}, {"smiles": "CCOCCCNC(=O)c1c[nH]c2cc(C)ccc2c1=O", "inhibition": "5.8% (inactive)"}, {"smiles": "Cc1cccc(N2CC(C(=O)Nc3ccccc3N3CCCC3)CC2=O)c1C", "note": "(stereo unspecified)", "inhibition": "14.3% (inactive)"}, {"smiles": "CN1CCn2cnc(C(=O)NCC(=O)OC(C)(C)C)c2C1=O", "inhibition": "14.9% (inactive)"}, {"smiles": "COC(=O)c1cc(NC2c3ccccc3C(=O)N2c2ccc(Cl)cn2)cc(C(=O)OC)c1", "note": "(stereo unspecified)", "inhibition": "-28% (inactive)"}, {"smiles": "COc1ccc(C(=O)c2c3ccc([N+](=O)[O-])cc3[n+]([O-])n2CCCN)cc1", "inhibition": "48.4% (active)"}, {"smiles": "Cc1nc2nc(SCC(=O)c3ccccc3)[nH]c2cc1Br", "inhibition": "13.3% (inactive)"}, {"smiles": "O=C(c1c(F)cccc1Cl)N1CCN(S(=O)(=O)c2ccc3c(c2)OCCCO3)CC1", "inhibition": "5.8% (inactive)"}, {"smiles": "Cn1nc(C(F)(F)F)cc1-c1ccc(/C=C(\\C#N)C(=O)c2cccc(C(F)(F)F)c2)s1", "inhibition": "-159% (inactive)"}, {"smiles": "O=C(NCc1ccco1)/C(=C/c1cccc([N+](=O)[O-])c1)NC(=O)c1ccco1", "inhibition": "15.2% (inactive)"}, {"smiles": "O=C(OCC(=O)N1CCN(c2ccccc2)CC1)c1ccc([N+](=O)[O-])s1", "inhibition": "42.9% (active)"}, {"smiles": "O=C(Cc1ccccc1)NC(=S)Nc1ccc(N2CCCCC2)cc1", "inhibition": "42.1% (active)"}, {"smiles": "Cc1ccc(CN2CCCOCCS2(=O)=O)cc1", "inhibition": "13.5% (inactive)"}, {"smiles": "CCn1cc(C(=O)N2CC(C)CC(C)C2)c(=O)c2cc(S(=O)(=O)N3CCCC3)ccc21", "note": "(stereo unspecified)", "inhibition": "11.3% (inactive)"}, {"smiles": "COc1cc(C(C(=O)NC2CCCC2)N(C(=O)c2ccco2)c2ccccc2C(C)=O)cc(OC)c1OC", "note": "(stereo unspecified)", "inhibition": "10.1% (inactive)"}, {"smiles": "Cc1noc(C)c1NC(=O)Nc1ccc2c(c1)C(=O)N([C@H](C)CO)C[C@H](C)[C@@H](CN(C)S(=O)(=O)c1cn(C)cn1)O2", "inhibition": "-6% (inactive)"}, {"smiles": "Cc1ccc(Cl)c(OCC(=O)N2CCc3ccccc3C2)c1", "inhibition": "20.7% (inactive)"}]}]}
